SMILES strings stand for the structures.

The nature of this assay: binders of probe aFGF10 on microarray, primary screen, stem cell growth factor project, biochemical, small-molecule microarray, fluorescence 635/667 (AID 1071).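 Also: score merges 667 nm spot intensity and signal to noise from triplicate slides.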 The conditions noted are these: higher = more signal.
`CC#CC(=O)Oc1ccc(Br)cc1C=CC(=O)OCC` showed a composite z-score of 0.0178.
As for `CCCC(=O)N(CCc1c[nH]c2ccccc12)[C@@H]1CC(C(=O)NCCO)=C[C@H](Oc2c(I)cc(CO)cc2OC)[C@H]1O`, the figure is 0.187; as for `COCCOC(=O)N1C(=O)[C@@]2(c3ccccc31)[C@H](C(=O)N1CCCCCCC1)[C@H]1C(=O)O[C@H](c3ccccc3)[C@H](c3ccccc3)N1[C@@H]2c1ccc(OCCO)cc1`, 1.49.
Regarding `CCOC(=O)C[C@H]1[C@H](OC(=O)c2cc3ccccc3oc2=O)[C@@H](NC(=O)CC(C)C)c2cc(OCCCO)ccc2N1C(=O)c1ccccc1`, the composite z-score is 0.667.
As for `O=C1OCC=C[C@H]2OC34C=CCN(CCN5CCOCC5)C(=O)[C@H]3N(CCO)C(=O)[C@@H]4[C@@H]12` (stereo not given in full), the composite z-score was -0.659.
Regarding `COCC(=C=CC[C@H](O)c1cccc(OCCO)c1)CCO`, the composite z-score was determined as 0.242.
For the molecule `C#CCN1[C@H](/C=C/C2CC2)[C@H](Cc2ccccc2)OC(=O)[C@@H]1Cc1ccccc1`, the composite z-score is -0.0377.
Turning to `O[C@@H](Cc1ccccc1)[C@@H](/C=C/C1CC1)NCc1cccc(Cl)c1`, the composite z-score is -0.813.
As to `C=C(/C(=C/C[C@H](OC(C)=O)c1ccc(OCCO)cc1)c1cc(C(=O)OC)ccc1OC)C(C)C`, the composite z-score came out at 0.41.
In turn, `CCCC[C@@H]1C[C@H]1[C@@H](NC(=O)c1cccnc1)c1ccc(Cl)cc1` came in with a composite z-score of -1.77.
With `CC(C)[C@@H](C(=O)O)n1cc(C2(O)CCCCC2)nn1`, the composite z-score was 0.78.
`CC(C)CCC[C@@H](C)[C@H]1CC[C@@]2(C)C3=C(CC[C@]12C)[C@@]1(C)CC[C@H](OC(=O)c2ccc(C(F)(F)F)nc2)C(C)(C)C1CC3` (stereo not given in full) showed a composite z-score of 0.312.
As for `O=C1O[C@@H](c2ccccc2)[C@@H](c2ccccc2)N2[C@@H](c3ccc(OCCO)cc3)[C@]3(C(=O)Nc4ccc(C#CC5=CCCCC5)cc43)[C@@H](C(=O)N3CCCCCCC3)[C@H]12`, the composite z-score worked out at 0.867.
In turn, `CC(C)NC(=O)[C@@]1(Cc2ccccc2I)c2ccccc2C(=O)N(Cc2ccccc2Cl)[C@H]1c1ccc(CO)cc1` displayed a composite z-score of 0.504.
Take `COc1ccc([Si](C)(C)[C@H]2[C@H](CCO)O[C@@]3(C(=O)N(Cc4ccccc4)c4ccc(N5CCCCC5=O)cc43)[C@@H]2C)cc1`: the composite z-score was found to be 0.74.
Molecule `COc1ccc([C@H]2C[C@H]3C(Br)=C[C@@]2(CO)C(=O)[C@]32CO2)cc1` displayed a composite z-score of 0.0327.
As for `CO[C@H]1O[C@H](CO)[C@@H](OC(=O)Nc2ccc(Oc3ccccc3)cc2)[C@H](OC(=O)Nc2ccc3c(c2)OCO3)[C@@H]1OC(=O)Nc1ccc2c(c1)OCO2`, the figure is 1.22; as for `O=C(NC1CC1)[C@@H]1c2ccccc2C(=O)N(C2Cc3ccccc3C2)[C@H]1c1ccc(CO)cc1`, 0.139; as for `CC(C)=CCCC(C)=CC(O)C1C=CC2C(=O)N(c3ccccc3)C(=O)C2N1Nc1ccc(C(C)C)cc1` (stereo not given), 0.249.
Take `C=CC[C@]1(C(N)=O)N=C(c2ccc(OCCCO)cc2)O[C@H]1c1ccccc1`: the composite z-score is -0.0773.
On to `COc1cc2c(cc1O)C(c1cccs1)N(Cc1cccc(OC(F)(F)F)c1)CC2` (stereo not given), for which the composite z-score is -0.0012.
Take `C=C(CCCC)C(=O)CC[C@@H](OC(C)=O)c1ccc(CO)o1`: the composite z-score is 0.726.
In turn, `O=C(CS)NCCCCCNC(=O)[C@H]1C[C@H]2C(=O)NCC(=O)N2[C@H]1c1ccc(O)cc1` returned a composite z-score of -0.583.
Consider `COC(=O)[C@H](Cc1ccccc1)N[C@H](/C=C/C1CC1)[C@@H](O)Cc1ccccc1`, for which the composite z-score was -0.471.
`C=C(CCCC)C(=O)CC[C@H](OC(=O)c1cccnc1)c1ccc(OCCO)cc1` displayed a composite z-score of 0.149.
`O=C1O[C@@H](c2ccccc2)[C@@H](c2ccccc2)N2[C@@H](c3ccccc3OCCO)[C@]3(C(=O)Nc4ccc(C#CC5(O)CCCCCC5)cc43)[C@@H](C(=O)N3CCN(c4ncccn4)CC3)[C@H]12`: the composite z-score came out at 0.92.
For the molecule `C=CCN1C(=O)[C@]2(O[C@H](CCO)[C@@H]([Si](C)(C)c3ccc(OC)cc3)[C@@H]2C)c2cc(N(C=O)c3ccccc3)ccc21`, the composite z-score was found to be 0.26.
As for `C=C(C(=O)CC[C@H](OC(C)=O)c1ccccc1OCCO)C(C)C`, the figure is 0.317; as for `COC(=O)[C@@]1(Cc2ccc(OC)cc2)[C@H]2c3cc(C(=O)N4CCCC4)n(Cc4nc5ccccc5[nH]4)c3C[C@H]2CN1C(=O)c1ccccc1`, 1; as for `CC(c1ccccc1)C(O)C1C=CC2C(=O)N(c3ccccc3)C(=O)C2N1Nc1ccccc1` (stereo not given), 1.13.
Molecule `CCCC[C@H]1C[C@@H]1[C@@H]1N(P(=O)(c2ccccc2)c2ccccc2)C[C@@](O)(c2ccccc2)CC12CC2` showed a composite z-score of -0.102.
For the molecule `COCC(=C=CC[C@H](O)c1ccccc1OCCO)CCO`, the composite z-score worked out at 0.225.
As to `O=C1C[C@@](C(=O)NCc2ccccc2)(c2ccc([N+](=O)[O-])cc2)[C@@H](c2ccc(CO)cc2)N1CC12CC3CC(CC(C3)C1)C2`, the composite z-score is 0.435.
Take `COC(=O)c1c(CC[C@@H](CO)NC(=O)N[C@H](Cc2ccccc2)Cn2cc(-c3ccccn3)nn2)oc(C(C)=O)c1C(=O)OC`: the composite z-score was determined as 0.19.
Turning to `COC(=O)[C@]1(CCC(=O)OC(C)(C)C)N=C(c2ccc(OCCCO)cc2)O[C@@H]1c1ccccc1`, the composite z-score is -0.87.

For the origin of these results see PubChem BioAssay.
